Only some compounds are listed: those with a hit (about 12% of all), similar ones and a draw of the others.
HCV inh = qHTS Assay for Inhibitors of Hepatitis C Virus (HCV). Huh7.5.1 HCVcc-Cre infection, luciferase reporter, 44 h. Potency, µM (series often up to 41.8 µM), without a hit: at the top dose activity change, negative = inhibition, actives largely listed as inhibitors. hit rate 3.4% among 340,000; also: % is scaled to controls: 0 for no effect and ±100 for the full control effect
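Infectious HCVcc-Cre (~0.5 moi) was added to cells just after compound, with cells seeded 4 h earlier at 1,000 per well. Luciferase activity after 44 h culture reported infection; substrate was incubated 15 min at room temperature before reading.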
Pf growth 96h = Primary qHTS for delayed death inhibitors of the malarial parasite plastid, 96 hour incubation. P. falciparum luciferase reporter growth, 96 h. Potency, µM (highest dose often 28.7 µM), without a hit: at the highest dose activity change, negative = inhibition, actives largely listed as inhibitors. hit rate 6.9% among 320,000. AID 504834, 2011; also: % is scaled to controls: 0 for no effect and ±100 for the full control effect
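Delayed-death screen, second-generation endpoint: infected erythrocytes, 2% hematocrit, 0.05% parasitemia final; 96 hours at 37 C, 5% CO2; luciferase detection reagent; luminescence decrease equals reduced growth.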
AMA1 RON2 block = qHTS for Inhibitors of AMA1-RON; Towards Development of Antimalarial Drug Lead: Primary Screen | AlphaScreen AMA1-biotinylated RON2 peptide binding | Potency, µM (highest dose often 58.2 µM), for inactives: at the top dose activity change, negative = inhibition, actives largely listed as inhibitors | hit rate 0.2% among 360,000 | AID 720542, 2013;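 also: 0% = vehicle wells and -100% = peptide control; nearly all actives have a fitted effect of over 45% in size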
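AMA1 (3D7) with his tag at 25 nM final met compounds first, then biotinylated RON2 peptide at 25 nM; detection used donor plus acceptor beads, 10 µg/mL apiece, read by AlphaScreen after 30 min at room temperature.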
NS1 inh = qHTS Assay for Inhibitors of Influenza NS1 Protein Function; Potency, µM (top dose mostly 46.1 µM), inactives show at the highest dose activity, positive = more growth; hit rate 0.4% among 270,000; AID 2326, 2010; calls by dose curve; also: actives are rising curves; nearly all actives have a fitted effect of over 50% in size
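In this qHTS, NS1 from influenza A is expressed in budding yeast, where it slows growth. Cells are switched from glucose to 2% galactose medium (pH 6.0, -URA), treated with compound, and growth recovery is read at OD600.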
Pf growth 48h = Primary qHTS for delayed death inhibitors of the malarial parasite plastid, 48 hour incubation. P. falciparum luciferase growth in erythrocytes, 48 h. Potency, µM (highest dose often 28.7 µM), for inactives: top-dose activity change, negative = inhibition, most hits filed as inhibitors. hit rate 5.9% among 310,000. AID 504832, 2011; also: % is scaled to controls: 0 for no effect and ±100 for the full control effect
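Luminescence readout; reporter = integrated firefly luciferase in P. falciparum. RBC culture at 2% hematocrit, 0.1% parasitemia final, 37 C/5% CO2; decreased signal taken as growth inhibition.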
SARS PLP yeast = qHTS of Yeast-based Assay for SARS-CoV PLP; S. cerevisiae expressing SARS-CoV PLpro, growth rescue; Potency, µM (top dose mostly 32.9 µM), for the others: at the highest dose activity, positive = growth rescue, hits mostly activators; hit rate 0.19% among 330,000; calls by dose curve; also: 0% is about no effect; nearly all actives have a fitted effect of over 55% in size
Numbers without * were called inactive; [ ] = remark or other dose. Unless noted, calls follow the shape of the dose curve; as a rule, active = well fitted curve in the direction sought with a large enough effect; inconclusive = small, poorly fitted or top-dose-only effect, or another doubt; inactive = no such curve, though single readings can be large; an effect the other way counts as inactive or inconclusive. Potency is read from the fitted curve at half-maximal effect.

What do the screens show for `CCOc1ccccc1N(CC(=O)Nc1cccnc1)S(=O)(=O)c1ccc(C)cc1`?
HCV inh: -10.5%; Pf growth 96h: 38.3%; AMA1 RON2 block: 3.8%; NS1 inh: -2.5%; Pf growth 48h: inconclusive; SARS PLP yeast: 0.0%

Results for COc1ccccc1NC(=O)Nc1ccc2c(c1)nnn2C ?
HCV inh: -0.7%; Pf growth 96h: 9.28µM*; AMA1 RON2 block: -1.2%; NS1 inh: 0.7%; SARS PLP yeast: 8.7%

What do the screens show for `C/C(=N\OCc1cccc(C(=O)O)c1)c1ccc(Cl)cc1`?
HCV inh: 3.0%; Pf growth 96h: inactive; AMA1 RON2 block: 3.1%; NS1 inh: -55.8%; Pf growth 48h: 1.04µM*; SARS PLP yeast: -3.9%

Results for COc1ccccc1N(CC(=O)Nc1ccc(Cc2ccncc2)cc1)S(=O)(=O)c1ccccc1 ?
HCV inh: inconclusive; Pf growth 96h: inconclusive; AMA1 RON2 block: -23.1%; NS1 inh: -20.2%; Pf growth 48h: 8.28µM*; SARS PLP yeast: 1.2%

Results for CC(=O)c1ccc(N2CCN(c3ccc(S(=O)(=O)NCCCN(C)C)cc3[N+](=O)[O-])CC2)cc1 ?
HCV inh: 11.2µM*; Pf growth 96h: 13.1µM*; AMA1 RON2 block: -7.1%; Pf growth 48h: inconclusive; SARS PLP yeast: 0.4%

What do the screens show for `COc1ccc(Cl)cc1NC(=O)CCN1CCN(C)CC1`?
HCV inh: inconclusive; Pf growth 96h: inconclusive; AMA1 RON2 block: -16.2%; NS1 inh: 2.2%; SARS PLP yeast: 0.1%

What do the screens show for `CN(C)c1ccc(N2C(=O)CSC2=S)cc1`?
HCV inh: 7.9%; Pf growth 96h: 5.22µM*; AMA1 RON2 block: -22.6%; NS1 inh: 21.6%; Pf growth 48h: 7.8%; SARS PLP yeast: 0.4%

What do the screens show for `COc1ccc(NS(=O)(=O)NC(=O)c2c[nH]c3ccccc23)cc1`?
HCV inh: 0.1%; Pf growth 96h: 38.7%; AMA1 RON2 block: -14.2%; NS1 inh: -4.4%; Pf growth 48h: 2.9%; SARS PLP yeast: 1.2%

What do the screens show for `C=CCNC(=O)c1sccc1Oc1ccc(F)cc1[N+](=O)[O-]`?
HCV inh: -9.7%; Pf growth 96h: inconclusive; AMA1 RON2 block: 12.4%; Pf growth 48h: 33.7%; SARS PLP yeast: -0.7%

What do the screens show for `CCOC(=O)N/N=C(/C)c1cccc(-n2cnnn2)c1`?
HCV inh: 17.7%; Pf growth 96h: 83.6%; AMA1 RON2 block: -26.8%; Pf growth 48h: -4.8%; SARS PLP yeast: -1.0%

Results for Fc1cccc(Nc2nc3ccccc3n3nnnc23)c1 ?
HCV inh: 16.3%; Pf growth 96h: 6.57µM*; AMA1 RON2 block: 55.8%; NS1 inh: -0.9%; SARS PLP yeast: 6.6%

How did CCc1nc(SCc2ccc(OCC(C)C)cc2)n[nH]1 do in these assays?
HCV inh: inconclusive; Pf growth 96h: 10.4µM*; AMA1 RON2 block: 16.4%; NS1 inh: -141.4%; Pf growth 48h: 45.2%; SARS PLP yeast: -16.5%

Results for COc1ccc(Cc2nc(C(=O)Nc3ccc(F)cc3)cs2)cc1 ?
HCV inh: 10µM*; Pf growth 96h: -1.4%; AMA1 RON2 block: 2.8%; NS1 inh: -73.1%; SARS PLP yeast: -15.1%

What do the screens show for `CCc1ccc(C2=CSC3=NCCN23)cc1`?
HCV inh: 5.6%; Pf growth 96h: 0.8%; AMA1 RON2 block: 11.4%; NS1 inh: 0.0%; Pf growth 48h: -5.1%; SARS PLP yeast: 0.6%

Results for CCOc1ccc(/C=C/C(=O)OCC(=O)NCCc2ccc(OCC)c(OCC)c2)cc1OC ?
HCV inh: 7.94µM*; Pf growth 96h: inconclusive; AMA1 RON2 block: inconclusive; Pf growth 48h: inconclusive; SARS PLP yeast: -2.5%

Results for CC(C)NC(=O)NC1C2CC3CC(C2)CC1C3 (configuration not stated) ?
HCV inh: 19.7%; Pf growth 96h: 10.4µM*; AMA1 RON2 block: 1.9%; NS1 inh: -53.4%; Pf growth 48h: inconclusive; SARS PLP yeast: -18.2%

How did COc1ccc(C(=O)N/N=C(/C)c2ccc(N3CCCCC3)cc2)cc1 do in these assays?
HCV inh: -2.6%; Pf growth 96h: 13.5%; AMA1 RON2 block: 49.9%; NS1 inh: -15.1%; Pf growth 48h: -1.8%; SARS PLP yeast: 9.2%
